The results in this text go back to PubChem BioAssay AID588683 (Broad Institute, 2011).

The target in the experiment is Kelch-like ECH-associated protein 1 (Homo sapiens) + Nuclear factor erythroid 2-related factor 2 (Homo sapiens) (UniProt Q14145+Q16236). Description: Keap1-Nrf2 protein-protein interaction inhibitors, dose response, biochemical, fluorescence polarization, cherry-picked samples (AID 588683).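 Note: Kelch domain of Keap1 binding a fluorescein-labelled 9mer Nrf2 peptide; more negative means stronger inhibition of peptide binding.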 A general note: Polarisation of emitted light reports the rotation of a fluorescent probe.
Sequence of Kelch-like ECH-associated protein 1 (Homo sapiens) + Nuclear factor erythroid 2-related factor 2 (Homo sapiens) (Q14145 whole entry, looked up, the tested form may be a part): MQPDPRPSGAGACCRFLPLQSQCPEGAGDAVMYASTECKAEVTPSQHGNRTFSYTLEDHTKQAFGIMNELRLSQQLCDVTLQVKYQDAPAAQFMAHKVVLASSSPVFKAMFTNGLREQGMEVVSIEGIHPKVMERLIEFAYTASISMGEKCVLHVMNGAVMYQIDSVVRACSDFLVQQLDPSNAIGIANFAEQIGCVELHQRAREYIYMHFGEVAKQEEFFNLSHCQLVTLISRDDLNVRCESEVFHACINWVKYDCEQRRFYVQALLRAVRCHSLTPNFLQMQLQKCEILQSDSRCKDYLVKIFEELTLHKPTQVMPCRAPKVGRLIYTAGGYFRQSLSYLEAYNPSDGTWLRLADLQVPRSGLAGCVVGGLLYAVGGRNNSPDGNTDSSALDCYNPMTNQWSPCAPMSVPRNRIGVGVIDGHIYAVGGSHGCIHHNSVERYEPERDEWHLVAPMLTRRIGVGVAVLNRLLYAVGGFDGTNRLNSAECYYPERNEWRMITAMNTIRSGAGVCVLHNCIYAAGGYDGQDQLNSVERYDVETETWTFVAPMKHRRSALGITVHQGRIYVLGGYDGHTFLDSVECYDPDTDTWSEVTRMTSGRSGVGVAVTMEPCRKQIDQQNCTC
Sequence of Kelch-like ECH-associated protein 1 (Homo sapiens) + Nuclear factor erythroid 2-related factor 2 (Homo sapiens) (Q16236 whole entry, looked up, the tested form may be a part): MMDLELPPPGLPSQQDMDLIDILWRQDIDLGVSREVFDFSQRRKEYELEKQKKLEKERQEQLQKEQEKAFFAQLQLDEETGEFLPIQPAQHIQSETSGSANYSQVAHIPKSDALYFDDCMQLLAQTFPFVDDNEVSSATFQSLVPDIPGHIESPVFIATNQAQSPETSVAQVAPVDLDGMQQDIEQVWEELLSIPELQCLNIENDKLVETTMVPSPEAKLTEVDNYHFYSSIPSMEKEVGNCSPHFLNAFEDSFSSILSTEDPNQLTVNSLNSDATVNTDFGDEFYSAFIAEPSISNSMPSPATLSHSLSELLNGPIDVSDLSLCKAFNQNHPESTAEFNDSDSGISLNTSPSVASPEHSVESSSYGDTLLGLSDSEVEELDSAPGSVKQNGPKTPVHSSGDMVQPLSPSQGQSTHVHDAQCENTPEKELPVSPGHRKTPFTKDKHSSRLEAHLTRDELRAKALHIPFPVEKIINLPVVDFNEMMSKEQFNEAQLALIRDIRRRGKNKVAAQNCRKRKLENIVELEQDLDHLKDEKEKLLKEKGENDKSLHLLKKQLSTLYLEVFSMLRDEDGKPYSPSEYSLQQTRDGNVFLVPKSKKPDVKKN

Each structure is given as a SMILES string. Entries with a potency or affinity are not part of this list. Activity calls are given as the source filed them. The rule behind the calls is not given here.

As to `CC1(O)CCN2C(=O)CCc3cccc1c32` (stereo unspecified), the outcome was inactive. For `CCCCc1ccc(C(=O)O)nc1`, the result was inactive. In the case of `COCCNC(=O)Cn1cc(/C=C2\C(=O)NC(=O)N(c3cccc(C)c3C)C2=O)c2ccccc21` it was “inactive”. The result for `CN1CC=C2C(C#N)=C(N)C(C#N)(C#N)C(c3ccncc3)C2C1` (stereo unspecified) reads “inactive”; that for `O=C(O)c1cccc2c1NC(C(=O)O)C1CC(Sc3ccccc3[N+](=O)[O-])C(Cl)C21` (stereo unspecified), “inactive”; that for `Cc1cc(C=C2C(=O)NC(=O)NC2=O)c(C)n1-c1cccnc1`, “inactive”. The result for `COc1ccc(-n2c(CNCCc3ccc(C)cc3)nc3ccccc3c2=O)cc1` reads “inactive”; that for `CCOC(=O)c1c(/N=C/c2c(O)n(-c3cccc(C)c3)c(=O)[nH]c2=O)sc2c1CCCC2`, “inactive”. Regarding `Cn1cc(/C=C2\C(=O)NC(=O)N(c3ccccc3)C2=O)c2ccccc21`, the result was inactive. In the case of `CN1/C(=C\C=C2C(=O)NC(=O)NC2=O)C(C)(C)c2ccccc21` it was “inactive”. The result for `CCn1cc(C=C2C(=O)NC(=O)NC2=O)c2ccccc21` reads “inactive”.
